Measured values reported in PubChem BioAssay (NCI).
Compounds without any hit were thinned out: in the full panel of roughly 83,000, 20% have a hit.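 Testing used 96-well plates and a 48-hour single-concentration exposure. Example: -40 means 40% of the starting cells died.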 Activity calls are given as the source filed them. Rule for the calls: active = growth percent below 10; inactive = the rest.

Tested on: NCI/ADR-RES ovarian
Experiment: NCI-60 one-dose screen, 48 h (100 = growth as untreated, 0 = no growth, -100 = all killed)
Settings: 10 µM unless noted

Compound | growth
O=S(=O)(NCCCNc1nccc(-n2ccc3cccnc32)n1)c1cccc(C(F)(F)F)c1 | 101% (inactive)
CC(C)(C)n1cc(-c2ccnc(NCCNS(=O)(=O)c3ccc(F)cc3)c2)c(-c2cccc(O)c2)n1 | 61.7% (inactive)
Cc1ccc(-c2cc3nc(C(Cl)Cl)nc(-c4ccccc4C)n3n2)cc1 | 60.3% (inactive)
O=C(NNC(=O)N1c2ccccc2C=Cc2ccccc21)c1ccc2ccccc2c1 | 93% (inactive)
CN(C[C@H]1Cc2c(cccc2N2CCN(Cc3ccccn3)CC2)CN1)[C@H]1CCCc2cccnc21 | 28.1% (inactive)
CCCCCCCCC(C)OC(=O)c1nn(C(C)=O)c2ccccc12 (centres undefined) | 101% (inactive)
OC(c1cc2cc(Br)ccc2c2cc(Br)ccc12)C1CCCCN1 (centres undefined) | -65.1% (active)
O=C(NS(=O)(=O)c1ccc2ccccc2c1)n1cc(-c2ccncc2)c(-c2ccc(Cl)c(O)c2)n1 | 87.6% (inactive)
Cc1cc(N)n(S(=O)(=O)c2oc(-c3ccccc3)nc2C#N)n1 | 100% (inactive)
O=[N+]([O-])c1ccc(C(c2ccccc2)c2ccccc2)cc1 | 88.8% (inactive)
CN(C)c1oc(C2OC2c2ccccc2)nc1C#N (centres undefined) | 100% (inactive)
Cc1ccc(S(=O)(=O)NC(=O)n2cc(-c3ccncc3)c(-c3ccc(Cl)c(O)c3)n2)cc1 | 104% (inactive)
CN(CCCCN(C[C@H]1Cc2ncccc2CN1)[C@H]1CCCc2cccnc21)C1CCC(F)(F)CC1 | 85.8% (inactive)
Cc1cc(C2(c3cc(C)c(O)cc3C)OS(=O)(=O)c3ccccc32)c(C)cc1O | 110% (inactive)
